CYP2C9 inh – blocks human cytochrome P450 2C9. CYP2C9 Supersomes, luciferin-H conversion, luminescence. inhibition, % at 5 µM. 96,000 tested, 20% active;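 active = blocking of liver enzyme CYP2C9 beyond about 50% at 5 µM, limit read from the data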
CYP2C19 inh – human CYP2C19 inhibition. P33261. CYP2C19 Supersomes, luciferin-H EGE luminescence, 30 min. inhibition, % at 5 µM. AID 778. 96,000 tested, 21% active;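 active = CYP2C19 inhibition above a set limit at 5 µM in the primary screen, cut at about 50% in these data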;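 also: plate controls were negative control wells for no effect and 2.5 mM tranylcypromine positive control for full effect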
Target sequence (P33261 whole entry, looked up): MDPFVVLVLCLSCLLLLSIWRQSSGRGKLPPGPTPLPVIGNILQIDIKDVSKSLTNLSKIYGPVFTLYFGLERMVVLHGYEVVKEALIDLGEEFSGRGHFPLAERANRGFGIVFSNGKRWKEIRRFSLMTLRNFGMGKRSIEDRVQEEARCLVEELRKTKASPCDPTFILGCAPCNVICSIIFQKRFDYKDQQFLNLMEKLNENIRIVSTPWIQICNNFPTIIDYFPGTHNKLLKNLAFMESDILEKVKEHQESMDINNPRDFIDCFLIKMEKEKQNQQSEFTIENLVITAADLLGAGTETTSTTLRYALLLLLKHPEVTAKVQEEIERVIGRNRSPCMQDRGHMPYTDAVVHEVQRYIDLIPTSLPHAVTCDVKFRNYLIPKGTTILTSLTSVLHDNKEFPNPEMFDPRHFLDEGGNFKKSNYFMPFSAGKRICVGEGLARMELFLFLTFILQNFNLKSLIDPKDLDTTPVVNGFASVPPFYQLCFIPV
CYP2C9 activ – increases human cytochrome P450 2C9 activity; P11712; recombinant CYP2C9, luciferin-H conversion, luminescence; stronger effect = higher value; factor 1 = untreated enzyme, 0 = blocked; activation factor at 5 µM; 96,000 tested, 1.4% active;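 active = activation factor of 2 or more for CYP2C9 at a 5 µM dose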;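 also: 0 = sulfaphenazole-blocked wells and 1 = vehicle-only wells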
PTK2B oligo ant – Pyk2 (human) oligomerization antagonism | Q14289 | Q293 cells, Pyk2 FERM NanoBiT luminescence; stronger effect = lower value | z-score (the deposit names both 25 µM and 10 µM) | 99,000 tested, 0.83% active;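 active = Z-score of -3 or lower, scaled per plate to the spread of control and sample wells; inactive = z-score above -3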;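 also: negative z-score means lost luminescence so less FERM oligomerization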
CYP2C19 act – increases human CYP2C19 enzyme activity | 96,000 tested, under 10 active | P33261 | recombinant CYP2C19, luciferin-H EGE luminescence; stronger effect = higher value; 0 = fully inhibited enzyme, 1 = untreated enzyme | activation factor at 5 µM | AID 1025;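 active = activation factor of at least 2 at 5 µM in the primary screen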;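 also: 0 = wells with 2.5 mM tranylcypromine and 1 = vehicle-only wells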
* marks the source's active call; other numbers are inactive results; . = no result shown. Compounds with a hit are over-represented: about 28% of the library has one in this group of screens.

SMILES	CYP2C9 inh	CYP2C19 inh	CYP2C9 activ	PTK2B oligo ant	CYP2C19 act
O=C(N/N=C(\c1ccccc1)c1cccnc1)C(O)(c1ccccc1)c1ccccc1	67*	28	0.3	-3.9*	0.7
CCOC(=O)C1=C(C)NC2=C(C1c1ccc([N+](=O)[O-])cc1)S(=O)(=O)c1ccccc12 (stereo not drawn)	62*	6	0.4	-3*	0.9
CC(C)(C)C1CCC2(CC1)Nc1cccc3cccc(c13)N2	80*	96*	0.2	-0.64	0
Cc1ccc2c(c1)c(CC(=O)Nc1ccc(F)cc1)c(C(=O)O)n2C	65*	18	0.4	-0.78	0.8
Cc1cc(C)c2c(c1)/C(=N/NC(=S)Nc1ccc(F)cc1)CCC2	-27	-9	1.3	0.38	1.1
O=C(O)CCC(=O)N1CCc2cc(S(=O)(=O)N3CCC(Cc4ccccc4)CC3)ccc21	18	33	0.8	.	0.7
COc1cccc(C(=O)Nc2ccccc2N2CCCC2)c1	26	69*	0.7	1.3	0.3
COc1ccc(NC(=O)CSc2nnc(-c3ccccc3C)n2N)cc1	74*	58*	0.3	-0.35	0.4
CCn1c(COc2cccc(OC)c2)nnc1SCC(=O)Nc1ccccc1C(=O)OC	7	43	0.9	0	0.6
CC(=O)c1c(C(C)=O)c(C)n(Cc2ccc(Cl)cc2)c1C	33	86*	0.7	0.79	0.1
Cc1cccc(C)c1-n1nnnc1SCSc1nnnn1-c1c(C)cccc1C	77*	33	0.2	-1.8	0.7
Cc1cccc(CCNS(=O)(=O)c2cnc[nH]2)c1	92*	61*	0.1	-0.45	0.4
CCOC(=O)C1CCN(Cc2cnc(Oc3ccc(Cl)cc3C)s2)CC1	9	1	0.9	0.13	1
COc1ccc(/C=C2/N=C(c3cccs3)OC2=O)cc1OC(C)C	72*	24	0.3	0.34	0.8
CCOc1cccc(C(=O)Nc2cccc(-c3nnc(-c4ccccc4)o3)c2)c1	42	35	0.6	-3.6*	0.6
CSc1nc(C)c2c(n1)N(c1ccc(C(C)C)cc1)CC2	6	-5	0.9	-0.17	1
Cc1cc(NC(=O)c2noc3c2CCCC3)nn1Cc1ccc(Cl)cc1	11	6	0.9	-1.8	0.9
COc1ccc(C(=O)Nc2c(Cl)cc(Cl)cc2C(=O)NCCN2CCOCC2)cc1	.	.	.	-0.32	.
CC(C)OC(=O)c1cccc(NC(=O)c2ccccc2)c1	.	.	.	-0.48	.
CCCOc1ccc2ccccc2c1/C=N/n1cnnc1	57*	60*	0.4	-0.68	0.4
CC1CCc2nn(CC(=O)NCCC3=CCCCC3)cc2C1 (stereo not drawn)	30	19	0.7	.	0.8
COc1ccccc1CNC(=O)C1COc2ccccc2O1 (stereo not drawn)	-19	99*	1.2	-0.26	0
O=C(OCC(=O)N1CCN(C(=O)c2ccco2)CC1)c1ccccc1C(=O)c1ccc(Cl)cc1	31	21	0.7	0.71	0.8
CCOC(=O)c1cc(CC)sc1NC(=O)c1ccc(N2C(=O)CCC2=O)cc1	1	-8	1	0.04	1.1
O=C(COC(=O)c1ccccc1NC(=O)c1ccco1)Nc1ccc2c(c1)OCO2	58*	17	0.4	-3.8*	0.8
SMILES	CYP2C9 inh	CYP2C19 inh	CYP2C9 activ	PTK2B oligo ant	CYP2C19 act
Cc1cccc(N2CCN(C(=O)C(C)n3nc(C)n4c(cc5occc54)c3=O)CC2)c1C (stereo not drawn)	68*	9	0.3	-0.4	0.9
CS(=O)(=O)N1CCCC(C(=O)NCc2cccs2)C1 (stereo not drawn)	3	0	1	0.68	1
O=C(CN(C1CC1)S(=O)(=O)c1ccc(S(=O)(=O)NC2CCCCC2)cc1)Nc1ccccc1	96*	97*	0	-1.7	0
O=C(COC(=O)CCc1nc2ccccc2s1)Nc1ccc(S(=O)(=O)N2CCOCC2)cc1	75*	38	0.3	3.5	0.6
O=C(COC(=O)c1cccc(S(=O)(=O)N2CCOCC2)c1)Nc1ccc2c(c1)OCO2	61*	70*	0.4	0.08	0.3
O=C(COc1ccc(Cl)cc1Cl)NCc1ccncc1	95*	100*	0	0.76	0
CC(=O)N1CCc2cc(Br)cc(S(=O)(=O)N3CCN(C(=O)c4ccco4)CC3)c21	59*	28	0.4	1.6	0.7
O=c1c2ccccc2cnn1-c1ccc(Cl)cc1	10	14	0.9	-0.11	0.9
CCOc1ccc(NC(=O)CN(c2ccc(OC)cc2)S(C)(=O)=O)cc1	49	25	0.5	-0.11	0.8
CCN1C(=O)c2cccc3c(S(=O)(=O)NCCc4c[nH]c5ccccc45)ccc1c23	84*	63*	0.2	-0.43	0.4
CCn1cc(S(=O)(=O)CC(=O)Nc2ccc3c(c2)OCCO3)c2ccccc21	70*	36	0.3	-0.35	0.6
Clc1cccc(CSc2nccn2-c2ccccc2)c1	16	73*	0.8	-1.3	0.3
Cc1cc(C)n2c(SCC(=O)Nc3ncc(C(F)(F)F)cc3Cl)nnc2n1	63*	26	0.4	1.5	0.7
O=C(NC(=S)Nc1ccccc1)c1csnn1	-7	34	1.1	-0.01	0.7
CCc1ccccc1NC(=O)CSc1nnc([C@H](CCSC)NC(=O)OC(C)(C)C)o1	65*	51*	0.4	0.14	0.5
CCc1cc(=O)oc2cc(C)cc(OCc3nn[nH]n3)c12	18	0	0.8	1.1	1
CCc1ccc(OCc2nnc(SCC(=O)NCc3ccco3)o2)cc1	-13	32	1.1	0.16	0.7
CN1OC(CC(=O)O)N(c2ccc(Cl)cc2)C1=O (stereo not drawn)	7	2	0.9	1.3	1
COc1cccc2cc(C(=O)N3CCC(C)CC3)c(=O)oc12	-194	29	2.9*	.	0.7
COc1cc(C(=O)NC2=NCCS2)ccc1OCc1c(C)noc1C	60*	46	0.4	0.48	0.5
C=CCn1c(-c2cccs2)nc2ccccc21	38	66*	0.6	-0.93	0.3
C/C(NCCN1CCOCC1)=C(\C#N)C(N)=O	.	.	.	-0.07	.
Cc1nc2ccccc2nc1OCC(=O)Nc1cc(C(F)(F)F)ccc1N1CCOCC1	34	7	0.7	-0.15	0.9
CCOCCCNS(=O)(=O)c1ccc(-n2cnnn2)c(OC)c1	-34	89*	1.3	0.44	0.1
COC(=O)c1sccc1-c1ccc(/C=N/OC(=O)c2ccccc2)o1	18	5	0.8	-0.94	1
O=C1C(C23CC4CC(CC(C4)C2)C3)C(=O)N(c2ccccc2)N1c1ccccc1	.	.	.	-1.7	.
O=c1c2ccccc2nnn1CSc1nnc(C2COc3ccccc3O2)n1-c1ccccc1 (stereo not drawn)	90*	87*	0.1	-0.48	0.1

From PubChem
